Whole data set: some 8,300 sequences, median “log2 fold change of degron read counts, EGFP-low vs EGFP+ sorted cells (limma voom), compound-induced degradation” near -1.1, cut for the highest 2% near 3.2. What follows is part of a selection rich in the highest values, with near analogues and random picks from the rest.

The experiment has as its target T1, CRBN, Q96SW2.
T1 chain: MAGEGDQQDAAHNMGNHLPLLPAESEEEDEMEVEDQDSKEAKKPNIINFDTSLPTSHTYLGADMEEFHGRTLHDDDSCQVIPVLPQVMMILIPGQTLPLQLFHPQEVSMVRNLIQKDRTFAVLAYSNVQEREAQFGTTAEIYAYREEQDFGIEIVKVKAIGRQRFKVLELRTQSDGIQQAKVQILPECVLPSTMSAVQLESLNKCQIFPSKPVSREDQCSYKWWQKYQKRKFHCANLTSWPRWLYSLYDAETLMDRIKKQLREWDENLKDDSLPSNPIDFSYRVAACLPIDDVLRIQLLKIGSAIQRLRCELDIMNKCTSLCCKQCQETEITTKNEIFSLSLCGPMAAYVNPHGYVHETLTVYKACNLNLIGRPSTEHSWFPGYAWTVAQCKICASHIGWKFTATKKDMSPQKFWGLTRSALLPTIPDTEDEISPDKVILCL
Kind of experiment: log2 fold change of degron read counts, EGFP-low vs EGFP+ sorted cells (limma voom), compound-induced degradation; higher = more compound-induced degradation of the degron-EGFP fusion; degrons are variants of IKZF1/3 zinc finger 2; compound dose not given here. Conditions: Jurkat, 18 h.

Where [1] appears, read: compound: compound 19 (5-tert-butyl-thalidomide).
Where [2] appears, read: compound: compound 22 (5-morpholino-thalidomide).
The mark [3] stands for this setting: compound: compound 33 (diphenyl IMiD analogue).
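Also: pooled lentiviral library of zinc finger degron-EGFP fusions in mCherry-positive Jurkat cells, FACS-sorted after compound exposure, with degron abundance counted by next-generation sequencing.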

B1: 46L_47M_49E_50I_52G_53F_54L_55C_67L_, Q9UKT9 (peptide)
chain: LMCEICGFLCTQKGNLLRHIKL
For B1, the “log2 fold change of degron read counts” value reads like this: under setting [1], -1.21; under setting [2], -1.08; under setting [3], 0.82; (compound: thalidomide) 0.189.

B2: 46L_47G_49E_50I_52G_53F_54F_55C_67L_, Q9UKT9 (peptide)
chain: LGCEICGFFCTQKGNLLRHIKL
With B2, the “log2 fold change of degron read counts” value is 1.15 under setting [1], 0.461 under setting [2], 0.628 under setting [3] and 0.198 (compound: thalidomide).

B3: 46F_47I_49E_50Q_52G_53A_54E_55F_67L_, Q9UKT9 (peptide)
chain: FICEQCGAEFTQKGNLLRHIKL
With B3, the “log2 fold change of degron read counts” value by setting is: under setting [1], -2.28; under setting [2], -1.92; under setting [3], -1.09; (compound: thalidomide) -0.382.

B4: 46F_47M_49S_50V_52G_53H_54P_55F_67L_, Q9UKT9 (peptide)
chain: FMCSVCGHPFTQKGNLLRHIKL
In the case of B4, the “log2 fold change of degron read counts” value is -2.27 under setting [1], -1.78 under setting [2], -1.3 under setting [3] and -1.51 (compound: thalidomide).

B5: 46L_47L_49N_50Q_52G_53F_54M_55C_67L_, Q9UKT9 (peptide)
chain: LLCNQCGFMCTQKGNLLRHIKL
For B5, the “log2 fold change of degron read counts” value is, setting by setting: under setting [1], -1.85; under setting [2], -1.98; under setting [3], -1.61; (compound: thalidomide) -1.33.

B6: 46F_47Y_49D_50Q_52G_53A_54Y_55F_67L_, Q9UKT9 (peptide)
chain: FYCDQCGAYFTQKGNLLRHIKL
As to B6, the “log2 fold change of degron read counts” value reads like this: under setting [1], -0.745; under setting [2], -1.31; under setting [3], -1.38; (compound: thalidomide) -2.23.

B7: 46F_47D_49N_50Q_52G_53H_54Q_55F_67L_, Q9UKT9 (peptide)
chain: FDCNQCGHQFTQKGNLLRHIKL
B7: the “log2 fold change of degron read counts” value under setting [1] is -2.63, the “log2 fold change of degron read counts” value under setting [2] was -3.11, the “log2 fold change of degron read counts” value under setting [3] was -2.64 and the “log2 fold change of degron read counts” value (compound: thalidomide) is -2.65.

B8: 46F_47S_49E_50I_52G_53A_54H_55F_67L_, Q9UKT9 (peptide)
chain: FSCEICGAHFTQKGNLLRHIKL
On to B8, for which the “log2 fold change of degron read counts” value runs as follows: under setting [1], 2.47; under setting [2], 0.831; under setting [3], 0.776; (compound: thalidomide) 0.206.

B9: 46F_47V_49E_50I_52G_53A_54H_55F_67L_, Q9UKT9 (peptide)
chain: FVCEICGAHFTQKGNLLRHIKL
As to B9, the “log2 fold change of degron read counts” value is, setting by setting: under setting [1], 0.302; under setting [2], 1.59; under setting [3], 1.49; (compound: thalidomide) 1.95.

B10: 46F_47D_49E_50I_52G_53A_54H_55F_67L_, Q9UKT9 (peptide)
chain: FDCEICGAHFTQKGNLLRHIKL
B10: the “log2 fold change of degron read counts” value was 3.28 under setting [1], 0.822 under setting [2], -0.326 under setting [3] and 1.02 (compound: thalidomide).

B11: 46F_47V_49E_50I_52G_53R_54H_55F_67L_, Q9UKT9 (peptide)
chain: FVCEICGRHFTQKGNLLRHIKL
Consider B11, for which the “log2 fold change of degron read counts” value reads like this: under setting [1], -2.45; under setting [2], -1.78; under setting [3], -2.13; (compound: thalidomide) -0.209.

B12: 46F_47T_49E_50I_52G_53H_54L_55F_67L_, Q9UKT9 (peptide)
chain: FTCEICGHLFTQKGNLLRHIKL
Regarding B12, the “log2 fold change of degron read counts” value was -2.72 under setting [1], -3.75 under setting [2], -2.61 under setting [3] and -2.41 (compound: thalidomide).

B13: 46F_47Y_49P_50I_52G_53H_54C_55F_67L_, Q9UKT9 (peptide)
chain: FYCPICGHCFTQKGNLLRHIKL
Take B13: the “log2 fold change of degron read counts” value was -1.24 under setting [1], -1.33 under setting [2], -0.382 under setting [3] and -1.61 (compound: thalidomide).

B14: 46F_47N_49P_50V_52G_53A_54N_55F_67L_, Q9UKT9 (peptide)
chain: FNCPVCGANFTQKGNLLRHIKL
As for B14, the “log2 fold change of degron read counts” value under setting [1] worked out at 1.79, the “log2 fold change of degron read counts” value under setting [2] came to 0.637, the “log2 fold change of degron read counts” value under setting [3] is 0.771 and the “log2 fold change of degron read counts” value (compound: thalidomide) stood at 0.306.

B15: 46F_47M_49P_50V_52G_53A_54N_55F_67L_, Q9UKT9 (peptide)
chain: FMCPVCGANFTQKGNLLRHIKL
With B15, the “log2 fold change of degron read counts” value under setting [1] was -0.564, the “log2 fold change of degron read counts” value under setting [2] was determined as 1.22, the “log2 fold change of degron read counts” value under setting [3] stood at 2.92 and the “log2 fold change of degron read counts” value (compound: thalidomide) turned out to be 1.69.

B16: 46F_47S_49P_50V_52G_53A_54N_55F_67L_, Q9UKT9 (peptide)
chain: FSCPVCGANFTQKGNLLRHIKL
As for B16, the “log2 fold change of degron read counts” value was determined as 1.92 under setting [1], 1.29 under setting [2], 1.78 under setting [3] and 0.865 (compound: thalidomide).

B17: 46F_47Y_49P_50V_52G_53A_54N_55F_67L_, Q9UKT9 (peptide)
chain: FYCPVCGANFTQKGNLLRHIKL
Consider B17, for which the “log2 fold change of degron read counts” value under setting [1] is 2.82, the “log2 fold change of degron read counts” value under setting [2] is 3.69, the “log2 fold change of degron read counts” value under setting [3] is 2.32 and the “log2 fold change of degron read counts” value (compound: thalidomide) is 1.3.

B18: 46F_47W_49P_50V_52G_53A_54N_55F_67L_, Q9UKT9 (peptide)
chain: FWCPVCGANFTQKGNLLRHIKL
With B18, the “log2 fold change of degron read counts” value reads like this: under setting [1], 3.05; under setting [2], 3.85; under setting [3], 2.12; (compound: thalidomide) 1.69.

B19: 46F_47E_49N_50I_52G_53A_54N_55F_67L_, Q9UKT9 (peptide)
chain: FECNICGANFTQKGNLLRHIKL
For the sequence B19, the “log2 fold change of degron read counts” value is, setting by setting: under setting [1], -1.93; under setting [2], -1.27; under setting [3], 1.75; (compound: thalidomide) 2.22.

B20: 46F_47Q_49P_50V_52G_53A_54N_55F_67L_, Q9UKT9 (peptide)
chain: FQCPVCGANFTQKGNLLRHIKL
Take B20: the “log2 fold change of degron read counts” value under setting [1] was found to be 0.19, the “log2 fold change of degron read counts” value under setting [2] turned out to be 2.02, the “log2 fold change of degron read counts” value under setting [3] was 1.9 and the “log2 fold change of degron read counts” value (compound: thalidomide) is 3.48.

B21: 46F_47L_49P_50V_52G_53A_54N_55F_67L_, Q9UKT9 (peptide)
chain: FLCPVCGANFTQKGNLLRHIKL
As to B21, the “log2 fold change of degron read counts” value by setting is: under setting [1], -0.132; under setting [2], 0.243; under setting [3], 1.67; (compound: thalidomide) 1.54.

B22: 46F_47Y_49N_50I_52G_53A_54N_55F_67L_, Q9UKT9 (peptide)
chain: FYCNICGANFTQKGNLLRHIKL
For the sequence B22, the “log2 fold change of degron read counts” value amounted to 1.69 under setting [1], 2.89 under setting [2], 1.33 under setting [3] and 0.00754 (compound: thalidomide).

B23: 46F_47V_49P_50V_52G_53A_54N_55F_67L_, Q9UKT9 (peptide)
chain: FVCPVCGANFTQKGNLLRHIKL
For the sequence B23, the “log2 fold change of degron read counts” value is -0.407 under setting [1], 2.43 under setting [2], 1.69 under setting [3] and 2.77 (compound: thalidomide).

B24: 46F_47E_49P_50V_52G_53A_54N_55F_67L_, Q9UKT9 (peptide)
chain: FECPVCGANFTQKGNLLRHIKL
As to B24, the “log2 fold change of degron read counts” value under setting [1] is -0.535, the “log2 fold change of degron read counts” value under setting [2] was -0.523, the “log2 fold change of degron read counts” value under setting [3] is 2.7 and the “log2 fold change of degron read counts” value (compound: thalidomide) was 3.16.

B25: 46F_47W_49N_50I_52G_53A_54N_55F_67L_, Q9UKT9 (peptide)
chain: FWCNICGANFTQKGNLLRHIKL
Turning to B25, the “log2 fold change of degron read counts” value under setting [1] was 2.27, the “log2 fold change of degron read counts” value under setting [2] came to 3.62, the “log2 fold change of degron read counts” value under setting [3] was found to be 1.88 and the “log2 fold change of degron read counts” value (compound: thalidomide) is 0.44.

For the origin of these results see the supplement of paper PMC12645437, “Orthogonal IMiD-Degron Pairs Induce Selective Protein Degradation in Cells” (ACS Chemical Biology, 2025).
